Measurements as given in the OligoGym collection.
Further: reference of the scale not given here.

The sequences below were run against CLDN23 (assay: pooled miR-30 sensor sort-seq; sequence = guide strand). Conditions: shRNA.
TTGAGCAGGAGCCCGCAGGGCG gave a sensor-assay potency score (higher = more potent) of -1.37.
Work on TACAACTCCACGTCCACTGGCT yielded a sensor-assay potency score (higher = more potent) of 0.00465.
With AAGTTGGGCTCGTCCTGCCAGC the sensor-assay potency score (higher = more potent) was -1.5.
With TGTAGCTGACCTGCACCGTGAC the sensor-assay potency score (higher = more potent) was -0.702.
TAGTACTTGATGGCGGGCGCCA gave a sensor-assay potency score (higher = more potent) of -1.32.
Work on TGGCCGTCGCTGTAGTACTTGA yielded a sensor-assay potency score (higher = more potent) of -1.77.
In the case of ATGGTGCTGACGCTGCTGCGGC, the sensor-assay potency score (higher = more potent) is reported as -1.77.
Work on TTGGATGGTGCTGACGCTGCTG yielded a sensor-assay potency score (higher = more potent) of -0.0148.
Sequence TTGGGCTCGTCCTGCCAGCAGC has a sensor-assay potency score (higher = more potent) of -1.78.
Work on TGGATGGTGCTGACGCTGCTGC yielded a sensor-assay potency score (higher = more potent) of -1.17.
TTGGTGTAGGCCTTGGGCCGCG showed a sensor-assay potency score (higher = more potent) of -1.14.
TCGCTGTAGTACTTGATGGCGG gave a sensor-assay potency score (higher = more potent) of -1.12.

Each sequence was assayed against CLDN6 in the same assay as above. Conditions: shRNA.
In the case of TAGCGGGCCATGTAATGGCTGG, the sensor-assay potency score (higher = more potent) is reported as -1.06.
TTGGGCCTCAGCCACCAGGGGG gave a sensor-assay potency score (higher = more potent) of -1.51.
TTTGATAAAAATGTGAGTGTAA was tested, and the sensor-assay potency score (higher = more potent) was 0.357.
AATCCCAGAGGTGAGCACCAGG showed a sensor-assay potency score (higher = more potent) of -1.46.
TAGAAGTCCCGGATGATGGCAT gave a sensor-assay potency score (higher = more potent) of 0.0775.
ACAAAGACAATCCCAGAGGTGA was tested, and the sensor-assay potency score (higher = more potent) was -0.71.
In the case of TAGACCAGCAAGCCGAACAGGG, the sensor-assay potency score (higher = more potent) is reported as -0.8.
With TTTGTTAACAGATCATTTGTTT the sensor-assay potency score (higher = more potent) was 0.0812.
Sequence TCCACACAGGTGGTACACTTGG has a sensor-assay potency score (higher = more potent) of -1.58.
TTCTCCTCCACACAGGTGGTAC was tested, and the sensor-assay potency score (higher = more potent) was -1.81.
Work on ATTAGCGTCAGGACCCCTGAGA yielded a sensor-assay potency score (higher = more potent) of -0.855.
ATGACAAAGACAATCCCAGAGG showed a sensor-assay potency score (higher = more potent) of -1.76.

Each sequence was assayed against CLDN9 in the same assay as above. Conditions: shRNA.
Work on TCCACACACGTGGTACACTGGG yielded a sensor-assay potency score (higher = more potent) of -1.23.
Work on ATGAGCACCAGGATGCCGGCGA yielded a sensor-assay potency score (higher = more potent) of -0.538.
With TAGAAGTCCTGGATGATGGCGT the sensor-assay potency score (higher = more potent) was 0.302.
For TTGTCCAGTCCAGATGCACCCG, the sensor-assay potency score (higher = more potent) was -0.545.
In the case of TCGTCCTCCACACACGTGGTAC, the sensor-assay potency score (higher = more potent) is reported as -1.58.
With TTCGTCCTCCACACACGTGGTA the sensor-assay potency score (higher = more potent) was -0.498.
Work on TTGCACTGCATCTGGCCCGTGC yielded a sensor-assay potency score (higher = more potent) of -0.338.
With TAGCCCAGCCGAGGTCCGCGGG the sensor-assay potency score (higher = more potent) was -1.28.
ATGATGGCGTGCGCCGTCCAGC gave a sensor-assay potency score (higher = more potent) of -1.9.
TTGTAGAAGTCCTGGATGATGG was tested, and the sensor-assay potency score (higher = more potent) was -1.14.
In the case of TTTGGAGCCAACGAGCTGCTGC, the sensor-assay potency score (higher = more potent) is reported as -0.374.

The sequences below were run against CLEC9A in the same assay as above. Conditions: shRNA.
Work on TTTGTAGCAGCGTGGAACCTTC yielded a sensor-assay potency score (higher = more potent) of -0.937.
TTCTCTTGACTGGTGTGCCAAA showed a sensor-assay potency score (higher = more potent) of -1.18.
Sequence TTAATCTTCCTCAAGCTGCCAG has a sensor-assay potency score (higher = more potent) of 0.401.
For ATAGTAACAACTTTCTCTGTTC, the sensor-assay potency score (higher = more potent) was -0.226.
